SMILES strings stand for the structures.

This assay concerns Vero E6 infected with SARS-CoV-2. Description: morphology score (similarity to uninfected cells); higher = more like uninfected cells. The following applies: 24 h.
On to `COc1cc(OC2CCN(C)CC2)ccc1Nc1ncc2c(n1)n(C1CCCC1)c(=O)n2C` (0.833333 µM), for which the morphology score came to 0.126.
Then `COc1ccc(-n2[nH]c3c4c(ncc3c2=O)CCCCC4)cc1` (10 µM), with 0.194; and `OC[C@H]1O[C@H]([S-])[C@H](O)[C@@H](O)[C@@H]1O.[Au+]` [aurothioglucose] (10 µM), with -0.0654; and `O=C(COc1ccc(Cl)cc1)N1CCN(Cc2ccc3c(c2)OCO3)CC1` [fipexide] (10 µM), with -0.165.
Under `CCc1cnc(N2CCC(c3nc(COc4ccc(-n5cnnn5)cc4)cs3)CC2)nc1` (10 µM) stands 0.0438; under `CCN(CC)CC(=O)Nc1c(C)cccc1C` [lidocaine] (10 µM), 0.0603; under `CCCn1c(=O)c2[nH]c(C3CCCC3)nc2n(CCC)c1=O` (10 µM), 0.0194.
Then `CS(=O)(=O)c1ccc(Cn2c3c(c4cc(F)cc(F)c42)CCCC3CC(=O)O)cc1` (stereo not drawn) (10 µM), with 0.144.
`CC(C)(Cc1ccc2ccccc2c1)NC[C@@H](O)COc1cccc(Cl)c1C#N` (10 µM) yielded a morphology score of 0.703.
Then `N=C(N)NC(=N)Nc1cccc(Cl)c1` [m-chlorophenylbiguanide] (10 µM), with -0.0474.
Under `Cc1ccc2cc(-c3c(C)ccc(C(=O)c4c(-c5ccccc5)n(C)n(-c5ccccc5)c4=O)c3N)ccc2n1` (10 µM) stands 0.0631; under `Cn1nnnc1SCC1=C(C(=O)O)N2C(=O)[C@@H](NC(=O)[C@H](OC=O)c3ccccc3)[C@H]2SC1` [cefamandole-nafate] (10 µM), 0.0598; under `Clc1ccc2nsnc2c1NC1=NCCN1` [tizanidine] (10 µM), -0.0251.

The values above are taken from the supplement of paper PMC13380429.
